Consider 40 compounds from PubChem BioAssay AID1489 (National Center for Advancing Translational Sciences (NCATS), 2009).

Results filed as inconclusive are left out. Values without a mark were called inactive. Activity calls are given as the source filed them. Calls follow the shape of the dose curve; as a rule, active = well fitted antagonist curve with a large enough effect in the main read-out, with a control signal flat; inconclusive = small, poorly fitted or top-dose-only effect; inactive = no such curve, though single readings can be large or run the other way.

In the test the target is Neuropeptide S receptor (Homo sapiens) (UniProt Q6W5P4). Nature of the test: Confirmation Concentration-Response Assay for Antagonists of the Neuropeptide S Receptor: Calcium Signal Transduction. Particulars: CHO-NPSR cells, NPS-induced calcium flux, FDSS; series mostly up to 19.3 µM; activity change, negative = inhibition: at the top concentration. An excerpt: NIH Chemical Genomics Center [NCGC] NIH Molecular Libraries Probe Production centers Network [MLPCN] MLPCN Grant: X01-DA026210-01 Assay Submitter (PI): Heilig, Markus Alexander NCGC Assay Overview: Neuropeptide S receptor (NPSR), previously known as GPR154, is a recently de-orphanized G protein coupled receptor. Its endogenous ligand is the 20 amino acids peptide Neuropeptide S (NPS). […] NPS and its receptor are found in various tissues. Specifically they are highly expressed in brain areas that have been implicated in modulation of arousal, stress and anxiety. Central administration of NPS in mice produces an unusual profile of activity by inducing wakefulness and arousal, while at the same time suppressing anxiety. Therefore, NPSR may represent a novel drug target for the treatment of sleep and anxiety disorders. To identify NPSR antagonists, we developed a cell-based assay with transfected NPS receptor. NPS can stimulate the production of cAMP as well as release intracellular calcium in Chinese hamster ovary cells stably expressing NPS receptor. This change in intracellular calcium can be detected using a calcium indicator dye on a calcium imaging plate reader system (FDSS).
Chain of Neuropeptide S receptor (Homo sapiens) (Q6W5P4 whole entry, looked up): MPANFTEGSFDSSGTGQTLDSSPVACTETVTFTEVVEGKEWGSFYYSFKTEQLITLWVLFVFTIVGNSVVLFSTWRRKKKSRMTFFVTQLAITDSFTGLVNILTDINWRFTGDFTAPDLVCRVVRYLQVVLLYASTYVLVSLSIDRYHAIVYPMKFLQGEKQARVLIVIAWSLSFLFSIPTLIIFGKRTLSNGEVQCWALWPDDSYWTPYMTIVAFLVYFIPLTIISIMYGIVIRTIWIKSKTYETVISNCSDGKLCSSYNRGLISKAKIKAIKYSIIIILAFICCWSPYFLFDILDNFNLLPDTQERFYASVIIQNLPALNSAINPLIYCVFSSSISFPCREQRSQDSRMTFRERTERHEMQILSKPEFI
NCGC Assay Protocol Summary: A Chinese hamster ovary (CHO) cell line stably expressing the NPS receptor (CHO-NPSR) was obtained from Dr. Heilig lab at NIAAA and maintained in F-12 Kaighn's media (Invitrogen, Carlsbad, CA, 21127) supplemented with 10 % FBS, 100 units/ml penicillin, 100 ug/ml streptomycin and 250 ug/ml geneticin at 37C, 5% CO2 in a humidified atmosphere. Before the assay, aliquots of cells were frozen and stored at -135C. The assay was performed on a FDSS-7000 kinetic plate reader in 1536-well format. For both agonist (1-220s) and antagonist (221-400s) phases, the maximums of kinetic fluorescence responses were converted separately into text files using the instrument's software data export utility. Data for agonist response were normalized to the controls for basal activity (DMSO only) and 100% activation (NPS). […] AC50 values were determined from concentration-response data modeled with the standard Hill equation. NPS 1536-well FDSS assay protocol: (1) Frozen CHO-NPSR cells were thaw, washed once with fresh media and resuspended in F-12 Kaighn's media supplemented with 10 % FBS, 100 units/ml penicillin and 100 ug/ml streptomycin. Cells were plated at 3 ul/well (1200 cells) to black, clear-bottom, tissue-culture treated 1536-well plates, and then cultured at 37C, 5 % CO2 for 16 to 30 hours. (2) Add 3 ul of calcium dye (from High Performance PBX Calcium Assay Kit, BD Biosciences). The calcium dye was prepared according to the manufactory's instruction. (3) Incubation at 37C, 5 % CO2 for 60 to 120 min. (4) Load plates to FDSS-7000. The following steps were performed on FDSS-7000. (5) Record fluorescent background (Ex 480 nm, Em 520-560 nm) for 10 s. (6) Add 23 nl/well of compound in DMSO solution. The final titration for each compound was between 0.6 nM and 46 uM. Record agonist response for 210 s. (7) Add 2 ul of stimulation reagent (1X HBSS buffer, 0.1% BSA, 60 nM NPS). Record antagonist response for 140 s. Keywords: MLSMR, MLPCN, NIH Roadmap, qHTS, NCGC, NPS, Neuropeptide S Antagonists
A general note: Calcium assays in cells follow changes in intracellular calcium, usually with a dye or a luminescent sensor.
Consider `CCCCOc1ccc(OCCCN2CCOCC2)cc1`, for which the “activity change, negative = inhibition” value was 2.69%.
Still for that read-out and setting: the same measure for `Nc1ccc(-c2nc3c(Cl)cc(N)cc3[nH]2)cc1`: -10.2%.
As to `C/C(=N\Nc1ncc(Cl)cc1Cl)c1ccccn1`, the Potency is 2.51 µM (active).
Consider `c1cncc(-c2nc(-c3ccco3)cs2)c1`, for which the “activity change, negative = inhibition” value is -10.1%.
Still for that read-out and setting: the same measure for `Cn1c(COc2ccccc2)nnc1SCc1cc(=O)[nH]c2ccccc12`: -4.37%; for `Cc1cccc(-c2nnc(SCc3cc(=O)[nH]c4ccccc34)n2C)c1`: -8.64%.
Turning to `Cc1ccc(-c2ccc(/C=C3\C(=O)ON=C3c3ccccc3)o2)c([N+](=O)[O-])c1`, the Potency is 2.82 µM (active).
On to `CC(=O)c1sc(-c2ccccc2)cc1NS(=O)(=O)c1ccccc1`, for which the “activity change, negative = inhibition” value was 19.9%.
On the same count and under the same terms, in the case of `CN(C)c1nc(=Nc2cccc(Cl)c2)ss1` it was 5.52%.
Take `CC(=O)n1nc2nc(C)cc(C)c2c1N`: the “activity change, negative = inhibition” value is 6.81%.
Turning to `O=C(c1ccccc1-c1nc2ccccc2[nH]1)N1CCCCC1`, the “activity change, negative = inhibition” value was -21.1%.
For `CCC(C)n1c(=O)c(C(=O)Nc2ccccc2S(N)(=O)=O)c(O)c2ccccc21` (stereo not given), the “activity change, negative = inhibition” value is -2.76%.
For `O=c1cc(CNCCCO)c2ccccc2[nH]1`, the “activity change, negative = inhibition” value is -1.54%.
Consider `O=[N+]([O-])c1cc2c(cc1/C=N/n1c(-c3ccccc3)n[nH]c1=S)OCO2`, for which the “activity change, negative = inhibition” value is -1.53%.
Turning to `Cc1ccc2nc3ccc(N4CCCCCCC4)nn3c(=O)c2c1`, the “activity change, negative = inhibition” value is -5.95%.
The same measure, in the same setting: the same measure for `COCCCn1c(SCc2cc(=O)[nH]c3ccccc23)nnc1-c1ccco1`: 15.8%; for `C(=C\c1ccccc1)/C=N/N1CCN(c2ccccn2)CC1`: -11.5%; for `N#Cc1cnn(-c2ncnc3sc4c(c23)CCCC4)c1N`: -17.2%.
Same read-out and setting: in the case of `CCC(Sc1ccc2nnc(-c3cccnc3)n2n1)C(=O)O` (stereo not given) it was -3.7%; in that of `CCOC(=O)c1cnc(-n2nc(C)cc2C)nc1Nc1ccc(C)cc1`, -19.5%; in that of `CN(C)c1ccc(N=Cc2ccco2)cc1`, -23.3%.
Take `COc1ccccc1-c1nnc(SC2CCc3ccccc3NC2=O)s1` (stereo not given): the “activity change, negative = inhibition” value is -30%.
The same measure, in the same setting: the same measure for `CN(CC(=O)NCc1ccc(F)cc1)S(=O)(=O)c1cccc2nsnc12`: 7.19%; for `CCCN1C(=O)/C(=C\C=C2/C=CN(CC)c3ccccc32)SC1=S`: -24.1%; for `C=CCOc1c(Cl)cc(CNc2ccc(N(C)C)cc2)cc1OC`: -13.4%.
For `CN(C)c1ccc(N2CN=C3SCC(=O)N3C2)cc1`, the “activity change, negative = inhibition” value is 10.4%.
On to `O=[N+]([O-])c1ccc(-c2nc(C(Cl)Cl)c3ccccc3n2)cc1`, for which the “activity change, negative = inhibition” value is -23.4%.
In the case of `CC1CCCCN1S(=O)(=O)c1ccc(C(=O)Nc2sccc2C(N)=O)cc1` (stereo not given), the Potency was 12.6 µM (active).
Take `CS(=O)(=O)c1nc(-c2ccccc2)cc(C(F)(F)F)n1`: the Potency is 7.94 µM (active).
In the case of `O=C(CSc1n[nH]c(-c2cccnc2)n1)Nc1ccnc2ccccc12`, the “activity change, negative = inhibition” value is -2.97%.
In the case of `Cc1cc(C)n(-c2nc(NC(C)C)nc(NC(C)C)n2)n1`, the “activity change, negative = inhibition” value is 29%.
As for `COc1cccc2sc(Nc3nc(-c4ccccn4)cs3)nc12`, the Potency is 3.16 µM (active).
Consider `CCOC(=O)c1cnc(-n2nc(C)cc2C)nc1NC1CCCC1`, for which the Potency is 2.82 µM (active).
Turning to `Cc1ccc(-n2ncc3c(NCc4ccc5c(c4)OCO5)ncnc32)c(C)c1`, the “activity change, negative = inhibition” value is -21.2%.
Still for that read-out and setting: in the case of `S=C(Nc1ccccc1)Nc1nccs1` it was 23.7%; in that of `Cc1oc2c(c1C(=O)NCc1cccnc1)C(=O)c1ccccc1C2=O`, 16.4%.
For `O=C(/C(=C/c1ccc(Cl)cc1)c1nc2ccccc2[nH]1)c1cccs1`, the Potency was 8.91 µM (active).
`CCn1cc(C(=O)NCC2CCCO2)c(=O)c2cc(S(=O)(=O)N3CCCCCC3)ccc21` (stereo not given): the “activity change, negative = inhibition” value was 15%.
Same read-out and setting: in the case of `COc1ccc(/C=C2\CCCC3C2=NN(C(=O)c2ccco2)C3c2ccc(OC)c(OC)c2)cc1OC` (stereo not given) it was 14.6%; in that of `Nn1c(COc2ccccc2)nnc1SCc1cc(=O)[nH]c2ccccc12`, 7.99%.
